# Source: PMC5913336, “True equilibrium measurement of transcription factor-DNA binding affinities using automated polarization microscopy”
# Biological target: T1, Fkh (Drosophila melanogaster, UniProt P14734 209-300)
# T1 sequence: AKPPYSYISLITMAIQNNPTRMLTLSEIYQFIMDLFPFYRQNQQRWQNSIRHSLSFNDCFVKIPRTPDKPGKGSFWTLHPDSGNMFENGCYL
# Assay: FP; 33 mM phosphate pH 7.0, 90 mM NaCl, 0.01% Tween 20, 0.1 mM DTT, 0.5% agarose; room temperature
# Conditions: tags: N-GST (pGEX-6P-1, kept); dsDNA, one strand shown
Sequence,Kd [nM],binding signal
AGTTAAATATTGA,~17,–
AGTTAATTATTGA,–,6.31 Kd / Kd of best base at the position
AGTTAAATATTGT,–,1.97 Kd / Kd of best base at the position
AGTTAAATATTCA,–,2.02 Kd / Kd of best base at the position
AGTTAAAGATTGA,–,14.9 Kd / Kd of best base at the position
AGGTAAATATTGA,–,1.27 Kd / Kd of best base at the position
AGTTAAATATCGA,–,6.39 Kd / Kd of best base at the position
AGTTAAACATTGA,–,29.1 Kd / Kd of best base at the position
AGCTAAATATTGA,–,3.26 Kd / Kd of best base at the position
AGTTATATATTGA,–,18.4 Kd / Kd of best base at the position
AGTAAAATATTGA,–,4.77 Kd / Kd of best base at the position
AGTTAACTATTGA,–,10.2 Kd / Kd of best base at the position
GGTTAAATATTGA,–,6.61 Kd / Kd of best base at the position
AGTTAAATGTTGA,–,102 Kd / Kd of best base at the position
AGTTAGATATTGA,–,60.9 Kd / Kd of best base at the position
AGTTCAATATTGA,–,2.55 Kd / Kd of best base at the position
AGTTACATATTGA,–,4.6 Kd / Kd of best base at the position
AGTTAAATATTTA,–,1.68 Kd / Kd of best base at the position
AGTTAAATATTGG,–,1.17 Kd / Kd of best base at the position
AGTTTAATATTGA,–,32.1 Kd / Kd of best base at the position

Sequence,Kd [nM],binding signal
AGTTAAATAGTGA,–,2.35 Kd / Kd of best base at the position
TGTTAAATATTGA,–,1.33 Kd / Kd of best base at the position
AATTAAATATTGA,–,2.06 Kd / Kd of best base at the position
ACTTAAATATTGA,–,7.14 Kd / Kd of best base at the position
AGTTAAATATGGA,–,3.07 Kd / Kd of best base at the position
AGTGAAATATTGA,–,6.68 Kd / Kd of best base at the position
AGTTAAATATTGC,–,2.76 Kd / Kd of best base at the position
ATTTAAATATTGA,–,1.06 Kd / Kd of best base at the position
AGTTAAGTATTGA,–,37.9 Kd / Kd of best base at the position
AGTTAAATTTTGA,–,7.9 Kd / Kd of best base at the position
AGTCAAATATTGA,–,3.44 Kd / Kd of best base at the position
AGATAAATATTGA,–,1.16 Kd / Kd of best base at the position
AGTTAAATAATGA,–,2.19 Kd / Kd of best base at the position
AGTTAAATACTGA,–,27.4 Kd / Kd of best base at the position
CGTTAAATATTGA,–,8.05 Kd / Kd of best base at the position
AGTTAAATCTTGA,–,14.3 Kd / Kd of best base at the position
AGTTAAAAATTGA,–,18.5 Kd / Kd of best base at the position
AGTTGAATATTGA,–,59.1 Kd / Kd of best base at the position
AGTTAAATATAGA,–,1.73 Kd / Kd of best base at the position
AGTTAAATATTAA,–,1.49 Kd / Kd of best base at the position
